Consider 92 compounds from PubChem BioAssay AID463173 (ICCB-Longwood Screening Facility, Harvard Medical School, 2010).

Screen size: about 52,000 compounds; about 1,700 (3.3%) were called active. No stated cut-off is given here; in the data, active means survival mostly below about 52% (no sharp cut-off); inactive means mostly above about 56%. Only a selection was taken, and actives are over-represented in it overall.

The test system of the test is Wild type. The experiment in a line: growth inhibition of S. aureus wild type versus tarO mutant, primary screen, teichoic acid synthesis inhibitors, RN4220, OD600 (AID 463173). The conditions noted are these: S. aureus RN4220 wild type/DeltatarO growth, OD600, 18 h, active compounds read low, screened at 18.75 µg/mL (by protocol).
Take `CCOc1ccccc1CNC(=O)C(CC)n1nc(C)c2c(C)n(-c3ccccc3)nc2c1=O` (configuration not stated): the survival was 88% (inactive). The result for `COCCNC(=O)CSc1nnc(-c2ccc(OC)c(OC)c2)c(-c2ccc(OC)c(OC)c2)n1` reads 68% (inactive). The result for `COc1ccc(C(=O)/C=C/c2cn(CC(O)CN3CCCCCC3)c3ccccc23)cc1OC` (configuration not stated) reads 96% (inactive). Regarding `CCCCn1cc(S(=O)(=O)c2ccc(CC)cc2)c(=O)c2cc(F)c(N3CCOCC3)cc21`, the survival was 73% (inactive). The figure for `COc1ccc(C2C(=O)N(C3CCC(C)CC3)CC(=O)N2C2CCCCC2)cc1OC` (configuration not stated) is 64% (inactive); for `CCOc1ccc(NC(=O)CCCc2nc(-c3cccc(OC)c3)no2)cc1` it is 87% (inactive); for `CC1=C(C(=O)Nc2cccc(C(F)(F)F)c2)C2(CCCCC2)OC1=O` it is 88% (inactive). As to `Cc1nn(-c2nc(-c3ccc(F)cc3)cc(C(F)(F)F)n2)c(C)c1Cl`, the survival was -2% (active).

Take `COc1ccc2c(Sc3ccc(Cl)cc3)c(C(=O)NCCCN3CCCCC3)[nH]c2c1`: the survival was -1% (active). The figure for `CC(=O)c1ccc(Nc2nc3ccccc3nc2-n2nc(C)cc2C)cc1` is 54% (inactive); for `Cc1cccc2c1N(Cc1ccccc1OCCC(C)C)C(=O)C2=O` it is 25% (active). Regarding `COC(=O)C1=C(c2ccccc2)c2ccccc2S(=O)(=O)N1CC(=O)Nc1ccc(OC)cc1OC`, the survival was 154% (inactive). Regarding `O=C(CSc1c2c(nc3cc(Cl)ccc13)CCCC2)N1CCN(c2ccccc2F)CC1`, the survival is 69% (inactive). Consider `COc1cccc(/C=N/NC(=O)CSCc2ccccc2)c1O`, for which the survival was 108% (inactive). With `COc1cccc(-c2cc(C(F)(F)F)nc(-n3nc(C)c(Br)c3C)n2)c1`, the survival was 80% (inactive). The figure for `Cc1cc(OC(C)C(=O)Nc2sc3c(c2C(N)=O)CCCC3)ccc1Cl` (configuration not stated) is 82% (inactive); for `CCOC(=O)C1CCCN(c2c(C(=O)c3ccc(C)cc3)cnc3ccc(OCC)cc23)C1` (configuration not stated) it is 2% (active).

In the case of `CC(=O)Nc1ccc(Nc2c3c(c(C#N)c4nc5ccccc5n24)CCC3)cc1`, the survival was 100% (inactive). The figure for `O=C1CC(c2nc3ccccc3n2CCCCOc2ccccc2)CN1c1ccccc1Cl` (configuration not stated) is 61% (inactive); for `Cc1ccc(S(=O)(=O)C(=O)Nc2cccc3nsnc23)cc1` it is 93% (inactive). The result for `COCCn1c(Cc2ccccc2)nnc1SCC(=O)N(C)C` reads 100% (inactive). In the case of `Cc1noc2nc(C(=O)O)nc(N3CCCCC3)c12`, the survival was 73% (inactive). The figure for `CC1CCN(C(=O)Cn2cc(SCC(=O)NCc3ccccc3)c3ccccc32)CC1` is 86% (inactive); for `COc1ccc(NCc2cccn2-c2nnc(N3CCCCCC3)s2)cc1` it is 78% (inactive); for `COc1ccc(CNC(=O)Cc2c(C)c3cc4c(C)coc4cc3oc2=O)cc1` it is 88% (inactive). The figure for `COc1ccc(CNC(=O)c2ccc3c(c2)NC(=O)C(CS(=O)(=O)Cc2ccccc2Cl)N3)cc1` (configuration not stated) is 49% (inactive); for `N#Cc1ccc2ccn(CC(N)=O)c2c1` it is 95% (inactive). The figure for `CCc1nnc(NC(=O)c2nc(S(=O)(=O)Cc3ccc(C)cc3)ncc2Cl)s1` is 57% (inactive). Regarding `COc1ccc(-n2c(=O)c3sc4ccccc4c3n(Cc3ccccc3)c2=O)cc1`, the survival was 81% (inactive). The result for `Cc1ccc(-c2nnn3c2nc(NC2CCC(C)CC2)c2ccccc23)cc1` (configuration not stated) reads 4% (active); that for `COc1ccc(NC(=O)C2CCC(CNS(=O)(=O)c3cccc4nsnc34)CC2)cc1OC` (configuration not stated), 87% (inactive).

As for `O=C(Nc1cccc(F)c1)c1cnc2sc(N3CCCC3)nn2c1=O`, the survival is 74% (inactive). The figure for `CCn1c(SC)nnc1C1CCCN(C(=O)Cc2cccnc2)C1` (configuration not stated) is 89% (inactive); for `COc1ccccc1NC(=O)Cn1nnc(C(=O)Nc2ccccc2Br)c1N` it is 85% (inactive). The figure for `O=C(CSc1ncc2c(n1)-c1ccccc1N(Cc1ccc(F)cc1)S2(=O)=O)NCCc1ccccc1` is 73% (inactive). The result for `CCOC(=O)c1cc(-c2ccccc2)nn1Cc1ccccc1` reads 2% (active). In the case of `COc1ccc(NC(=O)Nc2cccc(-c3cn4cccnc4n3)c2)cc1`, the survival is 77% (inactive). Take `Cc1ccc(C)c(N(C)C(=O)c2cc3c(s2)-c2ccccc2OC3)c1`: the survival was -2% (active). The figure for `Cn1cc(S(=O)(=O)N2CCCCC2)cc1C(=O)N1CCN(c2ccc(F)cc2)CC1` is 65% (inactive); for `O=C(NCc1ccc(F)cc1)c1cc(-c2ccc(Cl)cc2)n[nH]1` it is 94% (inactive).

With `Cc1ccc(-c2nc3ccc(Cl)cn3c2Nc2ccc3c(c2)OCCO3)o1`, the survival is 88% (inactive). The figure for `COc1ccc(CNS(=O)(=O)c2cc(Br)cc3c2N(C(C)=O)C(C)C3)cc1` (configuration not stated) is 138% (inactive); for `Cc1ccc(-n2ncc3c(NCCC4=CCCCC4)ncnc32)cc1C` it is 131% (inactive); for `CCOC(=O)CSc1nc2c(sc3ccccc32)c(=O)n1CCO` it is -6% (active). Consider `CCN1/C(=C\C=C2C(=O)OC(C)(C)OC2=O)Sc2ccccc21`, for which the survival is 94% (inactive). The figure for `CCN(CC)CCN(C(=O)c1ccco1)c1nc2c(C)cccc2s1` is 98% (inactive); for `CCC(C)c1ccc(OCC(=O)Nc2ccc(-c3nc4ncccc4o3)cc2)cc1` (configuration not stated) it is 60% (inactive); for `CCOc1ccc(-c2c(C)nn3c(C)c(C(=O)NCCN(C)C)cnc23)cc1OCC` it is 87% (inactive).

Consider `CCOC(=O)N1CCN(Cc2nc3cc(NC(=O)c4ccc(F)cc4)ccc3n2C(C)C)CC1`, for which the survival is 86% (inactive). The result for `Cc1nc(N2CCOCC2)c2c(C(=O)N3CCN(c4cccc(C(F)(F)F)c4)CC3)c(C)oc2n1` reads 79% (inactive); that for `O=S(=O)(Nc1ccc(O)c(Sc2nc3ccccc3s2)c1)c1cc(Cl)ccc1Cl`, 0% (active); that for `CCCCSc1nnc2n(-c3cccc(C)c3)c(=O)c3c4c(sc3n12)CCCC4`, -1% (active). For `Cc1ccc(-c2nn(CC(=O)NC3CCCCC3)c3c2cnc2ccc(F)cc23)cc1C`, the survival was -3% (active). On to `CC(=O)N1c2ccccc2CC1C(=O)N1CCN(c2ccccc2F)CC1` (configuration not stated), for which the survival is 71% (inactive). The figure for `C=Cc1ccc(CN2C(=O)N(c3ccc(C)c(C)c3)S(=O)(=O)c3ccccc32)cc1` is 71% (inactive).

On to `O=C(c1cccs1)N1CCCn2c1nc1ccccc12`, for which the survival was 106% (inactive). The result for `CCCCOc1ccc(CNC(=O)c2cnc3sc(N4CCC(C)CC4)nn3c2=O)cc1` reads 127% (inactive). The figure for `Cc1ccc(N2CC(NC(=O)C3CCCC3)CC2=O)cc1` (configuration not stated) is 55% (inactive); for `COc1cccc(CNC(=O)c2cc3c(s2)-c2ccccc2OC3)c1` it is 65% (inactive). The figure for `Cc1ccc(-c2nnc(SCC(=O)c3ccc(Cl)cc3)n2-c2ccccc2)cc1` is 94% (inactive). Consider `CC(=O)c1ccc(C(=O)N(Cc2cccnc2)c2nc3c(C)c(C)ccc3s2)cc1`, for which the survival is -3% (active). The figure for `COC(=O)c1sc(-c2ccccc2)cc1NC(=O)c1cccc(Cl)c1` is 38% (inactive); for `COc1ccc(-c2cc(C(F)(F)F)nc(SCC(=O)NCc3ccc(OC)c(OC)c3)n2)cc1` it is 97% (inactive). Turning to `CCCCN1C(=O)C(O)(CC(=O)c2ccc(CC)cc2)c2cc(Br)ccc21` (configuration not stated), the survival is 2% (active). Take `Cc1ccc2c(=O)cc(C(=O)Nc3nc4ccc(Cl)cc4s3)oc2c1`: the survival was 65% (inactive).

Regarding `CN(Cc1ccccc1)C(=O)C1CCC(CNS(=O)(=O)c2ccc3c(c2)CCCC(=O)N3)CC1` (configuration not stated), the survival is 131% (inactive). The result for `COc1ccccc1OCCn1c(COc2cc(C)ccc2C)nc2ccccc21` reads 87% (inactive); that for `CCCOc1ccc(C2C(=O)N(C3CCCCCC3)CC(=O)N2CCC2=CCCCC2)cc1OC` (configuration not stated), 123% (inactive). The result for `CS(=O)(=O)c1ccc(-c2nnc(NC(=O)c3ccc4c(c3)OCCO4)o2)cc1` reads 75% (inactive). Turning to `Cc1ccccc1OCCCCn1c(CCNC(=O)C(C)(C)C)nc2ccccc21`, the survival is 65% (inactive). The result for `COc1ccccc1NC(=O)c1cc2c(-c3ccccc3)nn(-c3ccccc3)c2s1` reads 77% (inactive). The result for `Cc1ccc(-c2cc(C(F)(F)F)n3nc(C(=O)Nc4sc5c(c4C#N)CCC(C)C5)cc3n2)cc1` (configuration not stated) reads 70% (inactive). In the case of `c1ccc2c(c1)ncn2-c1ncnc2sc3c(c12)CCCC3`, the survival is 107% (inactive). The figure for `CCOc1ccc(NCc2n[nH]c(=S)n2-c2ccc(C)cc2)cc1` is 122% (inactive); for `Brc1ccc(-n2nc(-c3ccccc3)c3cnc4cc5c(cc4c32)OCO5)cc1` it is 112% (inactive). In the case of `CCc1nc2ccc(C(=O)N3CCN(c4ccccc4F)CC3)cc2nc1CC`, the survival is 68% (inactive). The result for `CCOc1ccc(NC(=O)NCc2cccn2Cc2ccccc2)cc1` reads 64% (inactive); that for `CCCc1nn2c(=O)cc(COC(=O)c3ccccc3NC(=O)c3ccc(OCC)cc3)nc2s1`, 22% (inactive). `O=C(c1cnc2c(c1)COc1ccc(Cl)cc1-2)c1ccccc1O`: the survival is 131% (inactive). The figure for `O=C(NCCCN1CCN(c2cccc(Cl)c2)CC1)c1cnn(-c2ccc(F)cc2)c1-n1cccc1` is 0% (active); for `Cc1ccc(NC(=O)c2oc3ccccc3c2NC(=O)C2CCCCC2)cc1` it is 4% (active).

As to `Cc1cccc(S(=O)(=O)c2cn(Cc3ccccc3)c3cc(N4CCCCC4)c(F)cc3c2=O)c1`, the survival is 99% (inactive). The figure for `Cc1ccc(NS(=O)(=O)c2c(C(=O)N3CCC(C)CC3)c(C)n(C)c2C)cc1Cl` is 131% (inactive).

As for `CCn1c2ccccc2c2cc(NC(=O)COc3ccc(C)cc3C)ccc21`, the survival is 8% (active). The figure for `CC(C)c1ccc(NC(c2nnc(-c3ccccc3)o2)c2ccc(F)cc2Cl)cc1` (configuration not stated) is 69% (inactive); for `COc1ccc(OC)c(CC2C(=O)Nc3ccc(Br)cc32)c1` (configuration not stated) it is 84% (inactive); for `Cc1ccc2c(c1)sc1nc(=O)n(-c3ccc(Cl)c(Cl)c3)c(=O)n12` it is -4% (active). The figure for `Cc1ccc(-c2c(C(=O)NCCc3ccc(Cl)cc3)oc(=O)c3ccccc23)cc1` is 57% (inactive); for `CC(C)c1ccc(NC(=O)c2ccc(CN3CC(=O)N4CCCCC4C3=O)cc2)cc1` (configuration not stated) it is 90% (inactive); for `CCOc1ccc(C(=O)NCCS(=O)(=O)N2CCN(c3ccccc3F)CC2)cc1OCC` it is 102% (inactive).

On to `CCOC(=O)C1CCCN(C(=O)c2cc3c(Cl)nc4ccccc4c3s2)C1` (configuration not stated), for which the survival was 41% (inactive). The figure for `Cn1c(SCc2ccc(Br)cc2)nc2c([nH]c3ccccc32)c1=O` is 131% (inactive).
